Bst PK mod: Pyruvate Kinase; 51,000 tested, 1.2% active; Potency, µM; purified pyruvate kinase, luminescence ATP production; ribose 5-phosphate activator present at AC10; AID 361, 2006; in the data active = potency below about 11 µM; inconclusive = mostly about 12 µM to 25 µM;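 the screen sought inhibitors and activators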
FLuc inh: qHTS Assay for Inhibitors of Firefly Luciferase; Luciferin 4-monooxygenase (Photinus pyralis), P08659; Potency, µM (titrated, usually from 57.1 µM), most hits filed as inhibitors; 72,000 tested, 2.2% active; purified firefly luciferase, luminescence, 8 min; also: nearly all actives have a fitted effect of over 40% in size
Target sequence (P08659 whole entry, looked up): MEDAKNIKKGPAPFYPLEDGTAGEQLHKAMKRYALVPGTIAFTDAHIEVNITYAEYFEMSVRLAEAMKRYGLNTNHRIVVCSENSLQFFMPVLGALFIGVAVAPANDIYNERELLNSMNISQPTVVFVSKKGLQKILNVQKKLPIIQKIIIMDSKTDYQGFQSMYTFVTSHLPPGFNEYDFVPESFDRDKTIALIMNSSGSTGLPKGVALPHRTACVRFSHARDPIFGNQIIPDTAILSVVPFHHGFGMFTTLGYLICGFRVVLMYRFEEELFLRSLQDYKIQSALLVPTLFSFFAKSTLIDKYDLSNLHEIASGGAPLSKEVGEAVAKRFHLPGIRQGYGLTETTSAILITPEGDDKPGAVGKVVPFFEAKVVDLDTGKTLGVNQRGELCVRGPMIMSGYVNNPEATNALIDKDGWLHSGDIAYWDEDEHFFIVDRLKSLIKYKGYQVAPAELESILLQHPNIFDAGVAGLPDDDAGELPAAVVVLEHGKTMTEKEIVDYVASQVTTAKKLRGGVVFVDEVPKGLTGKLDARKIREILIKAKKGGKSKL
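Titration-based qHTS; buffer 50 mM imidazole pH 7.2, 50 mM KCl, 7 mM MgCl2, 10 uM ATP, 0.01% Tween 20, 0.05% BSA; luciferase/luciferin detector mix added after compound; 8 min, ambient; luminescence.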
HSD17B inhib: qHTS Assay for Inhibitors of HSD17B4, hydroxysteroid (17-beta) dehydrogenase 4 | 75,000 tested, 7.6% active | recombinant HSD17B10, NADH fluorescence kinetic | AID 893, 2007 | Potency, µM (series often up to 57.1 µM), hits mostly inhibitors;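 also: the protocol describes HADH2 (HSD17B10) and not the HSD17B4 of the title; nearly all actives have a fitted effect of over 70% in size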
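20 nM HADH2, pH 9.0 Tris/Tween; cpd preinc 15 min RT; start w/ 1 mM NAD+ + 90 uM b-hydroxybutyryl-CoA; kinetic fluor ex360/em450 q30s x 4 min; delta last-first.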
ERK AVP block: qHTS Assay for Inhibitors of the ERK Signaling Pathway using a Homogeneous Screening Assay; HEK293-V1b, vasopressin-stimulated pERK AlphaScreen; Potency, µM (highest dose often 57.5 µM), usual class: inhibitors; 72,000 tested, 0.99% active; AID 995, 2007; also: nearly all actives have a fitted effect of over 55% in size
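HEK293 cells stably expressing V1b receptor, seeded overnight in 1% FBS, were treated with compounds for 30 min at 37C, then stimulated 5 min with 25 nM vasopressin; phospho-ERK read by AlphaScreen SureFire after lysis.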
15-hLO inh: qHTS Assay for Inhibitors of 15-hLO (15-human lipoxygenase); purified 15hLO-1, xylenol orange hydroperoxide absorbance; Potency, µM (top dose mostly 57.1 µM), most hits filed as inhibitors; 74,000 tested, 1.4% active; AID 887, 2007; also: nearly all actives have a fitted effect of over 55% in size
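Quantitative HTS in 25 mM Hepes pH 7.5 containing 0.01% Triton X-100: human 15hLO-1 at 40 nM, arachidonic acid at 50 uM, 6 min turnover. Product quantified via ferrous oxidation/xylenol orange, 573:405 nm absorbance ratio.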
HADH2 inh: qHTS Assay for Inhibitors of HADH2 (Hydroxyacyl-Coenzyme A Dehydrogenase, Type II). 3-hydroxyacyl-CoA dehydrogenase type-2 (Homo sapiens), Q99714. recombinant HADH2, NADH fluorescence, beta-hydroxybutyryl-CoA. Potency, µM (series often up to 57.1 µM), usual class: inhibitors. 73,000 tested, 3.4% active. AID 886, 2007; also: nearly all actives have a fitted effect of over 60% in size
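E. coli-expressed His-tagged HADH2 tested at 20 nM in alkaline Tris buffer (pH 9.0); oxidation of 90 uM beta-hydroxybutyryl-CoA with 1 mM NAD+ tracked fluorimetrically for 4 min.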
Large screens that a line does not name were inactive; ! = not confirmed by another sample. Compounds with a hit are over-represented: about 11% of the library has one in this group of screens. Unless noted, calls follow the shape of the dose curve; as a rule, active = well fitted curve in the direction sought with a large enough effect; inconclusive = small, poorly fitted or top-dose-only effect, or another doubt; inactive = no such curve, though single readings can be large; an effect the other way counts as inactive or inconclusive.

COc1cc2c3cc1Oc1c(O)c(OC)cc4c1[C@@H](Cc1ccc(cc1)Oc1cc(ccc1O)C[C@H]3N(C)CC2)N(C)CC4	none (no result: Bst PK mod)
COc1ccc(C(=O)O)cc1OC	none (no result: Bst PK mod, FLuc inh, HADH2 inh)
N#C/C(=C\c1ccc(O)c(O)c1)C(N)=S	FLuc inh 25µM!, HSD17B inhib 13µM, ERK AVP block 16µM!, 15-hLO inh 4µM, HADH2 inh 0.1µM (no result: Bst PK mod)
Nc1nc(N)c(Cn2ccnc2)c(=O)[nH]1	none (no result: Bst PK mod)
CC1=C(O)C(=O)C=C2C1=CC=C1[C@]2(C)CC[C@@]2(C)C3C[C@](C)(C(=O)O)CC[C@@]3(C)CC[C@@]12C (some centres undefined)	HSD17B inhib 5µM, ERK AVP block 32µM, 15-hLO inh 4µM (no result: Bst PK mod, FLuc inh, HADH2 inh)
CCC(COC(=O)c1cc(OC)c(OC)c(OC)c1)(c1ccccc1)N(C)C (centres undefined)	ERK AVP block 32µM (no result: HADH2 inh)
Cc1cc(Cl)ccc1OCC(=O)N1CCN(C)CC1	none (no result: Bst PK mod)
Cc1ccc(OP(=O)(Oc2ccc(C)cc2)N2C=Cc3ccccc3[C@H]2C#N)cc1	none (no result: Bst PK mod)
CC[C@@]1(O)C(=O)OCc2c1cc1n(c2=O)Cc2cc3c(NC(=O)CN)cccc3nc2-1	HSD17B inhib 3.2µM, HADH2 inh 3.2µM (no result: Bst PK mod)
C[C@@]12CC[C@H]3[C@@H](CCC4=C(O)C(=O)CC[C@]43C)[C@H]1CCC2=O	none (no result: Bst PK mod)
CN1C[C@@H](CNC(=O)OCc2ccccc2)C[C@H]2c3cccc4c3c(cn4C)C[C@@H]21	none (no result: Bst PK mod, HSD17B inhib, ERK AVP block, 15-hLO inh)
CC[C@@]1(O)C(=O)OCc2c1cc1n(c2=O)Cc2cc3ccccc3nc2-1	HSD17B inhib 7.9µM, HADH2 inh 3.2µM! (no result: Bst PK mod)
c1ccc2c(c1)CCCC2	none (no result: Bst PK mod, FLuc inh)
Cc1ccc(C(=O)Nc2nc3ccccc3n2CCN2CCCC2)cc1	FLuc inh 13µM, ERK AVP block inconclusive (no result: Bst PK mod)
COc1ccc2[nH]cc(C3=CCNCC3)c2c1	HSD17B inhib 32µM, ERK AVP block inconclusive (no result: Bst PK mod)
CC(=O)N1CCC2(CC1)CC(=O)c1cc(OCC(=O)N3CCN(C)CC3)ccc1O2	HSD17B inhib 32µM, HADH2 inh 13µM
CNc1ccc2oc(C[C@H]3O[C@]4(CC[C@H]3C)O[C@H]([C@H](C)C(=O)c3ccc[nH]3)[C@H](C)C[C@H]4C)nc2c1C(=O)O	HSD17B inhib 32µM, ERK AVP block 5µM, HADH2 inh 25µM (no result: Bst PK mod)
CC(C)OCCCNC(=O)c1c(N)n(CC2CCCO2)c2nc3ccccc3nc12 (centres undefined)	HSD17B inhib 25µM, HADH2 inh 32µM
Cc1o[nH]c(=O)c1C[C@@H](N)C(=O)O	none (no result: Bst PK mod)
N[C@@H](Cc1cc(O)c(O)cc1O)C(=O)O	HSD17B inhib 5µM, 15-hLO inh inconclusive, HADH2 inh 1.3µM (no result: Bst PK mod)
C=CCCC#N	none (no result: Bst PK mod, FLuc inh)
N[C@]1(C(=O)O)CC[C@@H](C(=O)O)C1	none (no result: Bst PK mod, HSD17B inhib, ERK AVP block, 15-hLO inh)
CC(C)[C@@H](Br)C(=O)NCC(=O)O	none (no result: Bst PK mod)
NCCc1ccc(S(=O)(=O)O)cc1[N+](=O)[O-]	none (no result: Bst PK mod)

Source: PubChem BioAssay
